Results from PubChem BioAssay AID1159580 (chemical genetic matrix, 2015).
Among all 5,500 compounds or so, about 2,000 (36%) were called active. Inconclusive results (about 18%) are left out. No stated cut-off is given here; in the data, active means normalized growth mostly below about 0.91 (no sharp cut-off); inconclusive means no clear call, values can overlap the other calls; inactive means mostly above about 0.92. Some of the results follow.

Experiment: chemical genetic growth profiling, strain panel (AID 1159580);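 further: tested at 20 µM; growth read once vehicle control cultures reached saturation at 30 °C; 1 = growth at the plate median or of vehicle wells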
Conditions: growth OD

Measured: normalized growth

c1ccc2c(CC3=NCCN3)cccc2c1
inactive: S. cerevisiae deletion strains, locus YJR075W, strain HOC1, stronger effect = lower value 1 | S. cerevisiae deletion strains, locus YKL009W, strain mrt4, stronger effect = lower value 1.01 | S. cerevisiae deletion strains, locus YKL068W, stronger effect = lower value 1.01 | S. cerevisiae deletion strains, locus YKL085W, strain MDH1 (second series), stronger effect = lower value 1.02 | S. cerevisiae deletion strains, locus YKL085W, strain MDH1, stronger effect = lower value 1.02 | S. cerevisiae deletion strains, locus YKL160W, strain elf1, stronger effect = lower value 0.984 | S. cerevisiae deletion strains, locus YKL190W, strain CNB1, stronger effect = lower value 1 | S. cerevisiae deletion strains, locus YKR001C, strain vps1, stronger effect = lower value 1.01 | S. cerevisiae deletion strains, locus YKR026C, strain gcn3, stronger effect = lower value 0.984 | S. cerevisiae deletion strains, locus YKR091W, strain srl3, stronger effect = lower value 0.98 | S. cerevisiae deletion strains, locus YLL001W, strain dnm1, stronger effect = lower value 0.986 | S. cerevisiae deletion strains, locus YLL026W, stronger effect = lower value 0.997 | S. cerevisiae deletion strains, locus YLL041C, strain sdh2, stronger effect = lower value 0.972 | S. cerevisiae deletion strains, locus YLR027C, strain aat2, stronger effect = lower value 0.973 | S. cerevisiae deletion strains, locus YLR039C, strain RIC1, stronger effect = lower value 1.04 | S. cerevisiae deletion strains, locus YLR058C, strain SHM2, stronger effect = lower value 1.01 | S. cerevisiae deletion strains, locus YLR102C, strain apc9, stronger effect = lower value 1.02 | S. cerevisiae deletion strains, locus YLR113W, strain HOG1, stronger effect = lower value 0.991 | S. cerevisiae deletion strains, locus YLR221C, strain rsa3, stronger effect = lower value 0.995 | S. cerevisiae deletion strains, locus YLR258W, strain gsy2, stronger effect = lower value 0.991 | S. cerevisiae deletion strains, locus YLR262C, strain YPT6 (second series), stronger effect = lower value 0.97 | S. cerevisiae deletion strains, locus YLR262C, strain YPT6, stronger effect = lower value 1.03 | S. cerevisiae deletion strains, locus YLR268W, strain sec22, stronger effect = lower value 1.02 | S. cerevisiae deletion strains, locus YLR320W, strain mms22, stronger effect = lower value 0.979 | S. cerevisiae deletion strains, locus YLR330W, strain CHS5, stronger effect = lower value 1.01 | S. cerevisiae deletion strains, locus YLR342W, strain FKS1 (second series), stronger effect = lower value 1.03 | S. cerevisiae deletion strains, locus YLR342W, strain FKS1, stronger effect = lower value 0.971 | S. cerevisiae deletion strains, locus YLR357W, strain rsc2, stronger effect = lower value 0.942 | S. cerevisiae deletion strains, locus YLR370C, strain arc18, stronger effect = lower value 0.978 | S. cerevisiae deletion strains, locus YLR371W, strain rom2, stronger effect = lower value 1.04 | S. cerevisiae deletion strains, locus YLR384C, strain iki3, stronger effect = lower value 0.962 | S. cerevisiae deletion strains, locus YLR418C, strain cdc73, stronger effect = lower value 1.02 | S. cerevisiae deletion strains, locus YML016C, strain PPZ1, stronger effect = lower value 1.01 | S. cerevisiae deletion strains, locus YML032C, strain rad52, stronger effect = lower value 1.03 | S. cerevisiae deletion strains, locus YML120C, strain ndi1, stronger effect = lower value 0.977 | S. cerevisiae deletion strains, locus YML124C, strain tub3, stronger effect = lower value 1.02 | S. cerevisiae deletion strains, locus YMR058W, strain fet3, stronger effect = lower value 0.976 | S. cerevisiae deletion strains, locus YMR078C, strain ctf18, stronger effect = lower value 1.02 | S. cerevisiae deletion strains, locus YMR125W, strain sto1, stronger effect = lower value 0.938 | S. cerevisiae deletion strains, locus YMR129W, stronger effect = lower value 0.96 | S. cerevisiae deletion strains, locus YMR205C, strain PFK2, stronger effect = lower value 0.987 | S. cerevisiae deletion strains, locus YMR223W, strain ubp8, stronger effect = lower value 1.01 | S. cerevisiae deletion strains, locus YMR231W, strain pep5, stronger effect = lower value 0.981 | S. cerevisiae deletion strains, locus YMR263W, strain SAP30, stronger effect = lower value 1 | S. cerevisiae deletion strains, locus YMR307W, strain GAS1, stronger effect = lower value 1.01 | S. cerevisiae deletion strains, locus YNL067W, strain RPL9B, stronger effect = lower value 1 | S. cerevisiae deletion strains, locus YNL071W, strain lat1, stronger effect = lower value 0.961 | S. cerevisiae deletion strains, locus YNL128W, strain TEP1, stronger effect = lower value 1.01 | S. cerevisiae deletion strains, locus YNL153C, strain GIM3, stronger effect = lower value 1 | S. cerevisiae deletion strains, locus YNL183C, strain NPR1, stronger effect = lower value 0.957 | S. cerevisiae deletion strains, locus YNL209W, strain ssb2, stronger effect = lower value 0.968 | S. cerevisiae deletion strains, locus YNL233W, strain BNI4, stronger effect = lower value 1.01 | S. cerevisiae deletion strains, locus YNL248C, strain rpa49, stronger effect = lower value 0.963 | S. cerevisiae deletion strains, locus YNL250W, strain rad50, stronger effect = lower value 1.02 | S. cerevisiae deletion strains, locus YNL271C, strain bni1, stronger effect = lower value 1.02 | S. cerevisiae deletion strains, locus YNL298W, strain CLA4, stronger effect = lower value 1.01 | S. cerevisiae deletion strains, locus YNL307C, strain MCK1, stronger effect = lower value 1.03 | S. cerevisiae deletion strains, locus YNL322C, strain KRE1 (second series), stronger effect = lower value 0.958 | S. cerevisiae deletion strains, locus YNL322C, strain KRE1, stronger effect = lower value 1 | S. cerevisiae deletion strains, locus YNR049C, strain mso1, stronger effect = lower value 0.982 | S. cerevisiae deletion strains, locus YNR052C, strain pop2, stronger effect = lower value 1.02 | S. cerevisiae deletion strains, locus YOL006C, strain TOP1, stronger effect = lower value 1.03 | S. cerevisiae deletion strains, locus YOL012C, strain htz1 0.662 | S. cerevisiae deletion strains, locus YOL147C, strain pex11, stronger effect = lower value 1.02 | S. cerevisiae deletion strains, locus YOR001W, strain rrp6, stronger effect = lower value 0.934 | S. cerevisiae deletion strains, locus YOR061W, strain CKA2, stronger effect = lower value 1.01 | S. cerevisiae deletion strains, locus YOR069W, strain VPS5, stronger effect = lower value 1 | S. cerevisiae deletion strains, locus YOR070C, strain gyp1, stronger effect = lower value 1.01 | S. cerevisiae deletion strains, locus YOR080W, strain dia2, stronger effect = lower value 0.965 | S. cerevisiae deletion strains, locus YOR083W, strain WHI5, stronger effect = lower value 0.994 | S. cerevisiae deletion strains, locus YOR106W, strain vam3, stronger effect = lower value 0.97 | S. cerevisiae deletion strains, locus YOR136W, strain idh2, stronger effect = lower value 1.02 | S. cerevisiae deletion strains, locus YOR144C, strain elg1, stronger effect = lower value 1.02 | S. cerevisiae deletion strains, locus YOR184W, strain ser1, stronger effect = lower value 1.02 | S. cerevisiae deletion strains, locus YOR231W, strain MKK1, stronger effect = lower value 1.02 | S. cerevisiae deletion strains, locus YOR265W, strain rbl2, stronger effect = lower value 0.987 | S. cerevisiae deletion strains, locus YOR270C, strain vph1, stronger effect = lower value 0.914 | S. cerevisiae deletion strains, locus YOR290C, strain snf2, stronger effect = lower value 0.984 | S. cerevisiae deletion strains, locus YOR316C, strain cot1, stronger effect = lower value 1.03 | S. cerevisiae deletion strains, locus YPL051W, strain arl3, stronger effect = lower value 0.988 | S. cerevisiae deletion strains, locus YPL055C, strain LGE1, stronger effect = lower value 1.02 | S. cerevisiae deletion strains, locus YPL078C, strain atp4, stronger effect = lower value 0.981 | S. cerevisiae deletion strains, locus YPL106C, strain sse1, stronger effect = lower value 0.968 | S. cerevisiae deletion strains, locus YPL240C, strain hsp82, stronger effect = lower value 0.997 | S. cerevisiae deletion strains, locus YPL241C, strain CIN2, stronger effect = lower value 1 | S. cerevisiae deletion strains, locus YPL256C, strain CLN2, stronger effect = lower value 0.987 | S. cerevisiae deletion strains, locus YPR119W, strain clb2, stronger effect = lower value 1.02 | S. cerevisiae deletion strains, locus YPR141C, strain kar3, stronger effect = lower value 1.03 | S. cerevisiae deletion strains, locus YPR163C, strain tif3, stronger effect = lower value 1.02 | S. cerevisiae deletion strains, locus YPR167C, strain met16, stronger effect = lower value 1.02 | S. cerevisiae deletion strains, strain wtn01, stronger effect = lower value 1.02 | S. cerevisiae strains, strain wild type, stronger effect = lower value 1
